# Laboratory results taken from the supplement of paper PMC10849652.
# Of roughly 8,800 targets only a part is listed; those with a hit were picked by preference. About 0.5% of all pairs of compound and target were hits. Values without a mark were called inactive.
# What was measured:
# Assay in all cases: log2 fold change, soluble protein after heating vs DMSO (PISA); higher = thermal stabilisation; K562 lysate, 10 uM; active = over 0.2 and 3.5 SD of the protein, either way, in both replicates (recomputed)
# erlotinib = compound: C#Cc1cccc(Nc2ncnc3cc(OCCOC)c(OCCOC)cc23)c1 [erlotinib]
# How it was run: (§1)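 The values are log-two fold changes in thermal stability compared with solvent controls and come from duplicates. They were obtained by TMTpro 16plex LC-MS/MS, with channel sums equalised, on the supernatant after 21,000xg for 90 min. That supernatant came from crude K562 extract at 1 mg/mL protein treated with 10 μM compound for 30 min, heated for 3 min across 48°C-58°C, pooled and brought to 0.5% NP-40 at 4°C.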
# [1] = compound: C/C(=N\NC(=O)C1=CC(=CC=C1)S(=O)(=O)N2CCOCC2)/C3=C(C=CC(=C3)Cl)O
# How it was run: as §1
# [2] = compound: C1=CC(=CC=C1C2=NC3=C(N2)C=C(C=C3)C(=O)N)OC4=CC=C(C=C4)Cl
# How it was run: as §1
# [3] = compound: C1=CC2=C(C=CC(=C2)/C=C\3/C(=O)NC(=NCC4=CC=CS4)S3)N=C1
# How it was run: as §1
# [4] = compound: C1=CC2=NC=CN=C2C=C1/C=C/3\C(=O)NC(=O)S3
# How it was run: as §1
# [5] = compound: C1=CC=C(C=C1)C2=NC(=C(N2)C3=CC=NC=C3)C4=CC(=C(C=C4)Cl)O
# How it was run: as §1
# [6] = compound: C1=CC=C2C(=C1)C3=NNC4=CC=CC(=C43)C2=O
# How it was run: as §1
# [7] = compound: C1CCN(C1)C(=O)NC2=CC=CC(=C2)NC3=NC=C(C(=N3)NCCC4=CN=CN4)Br
# How it was run: as §1
# [8] = compound: C1CN(CCC1(CC2=CC=C(C=C2)Cl)N)C3=NC=NC4=C3C=CN4
# How it was run: as §1
# IRAK-1-4 Inhibitor I = compound: C1COCCN1CCN2C3=CC=CC=C3N=C2NC(=O)C4=CC(=CC=C4)[N+](=O)[O-] [IRAK-1-4 Inhibitor I]
# How it was run: as §1
# ibrutinib = compound: C=CC(=O)N1CCC[C@@H](n2nc(-c3ccc(Oc4ccccc4)cc3)c3c(N)ncnc32)C1 [ibrutinib]
# How it was run: as §1
# [9] = compound: CC(=O)c1cnc2ccc(-c3cc(Cl)c(O)c(Cl)c3)nc2c1N[C@H]1CC[C@H](CN(C)C)CC1
# How it was run: as §1
# ralimetinib = compound: CC(C)(C)Cn1c(N)nc2ccc(-c3[nH]c(C(C)(C)C)nc3-c3ccc(F)cc3)nc21 [ralimetinib]
# How it was run: as §1
# [10] = compound: CC(C)(O)CC(=O)NCCn1ccc2ncnc(Nc3ccc(Oc4cccc(C(F)(F)F)c4)c(Cl)c3)c21
# How it was run: as §1
# [11] = compound: CC(C)C1=C2N=C(C=C(N2N=C1)NCC3=CC=CC=C3)NCCCCCCN
# How it was run: as §1
# [12] = compound: CC1=C(C2=C(C=C1)C(=O)C3=CC=CC=C3N2CCCN)C
# How it was run: as §1
# [13] = compound: CC1=C(C=C(C=C1)NC(=O)C2=CC(=CC=C2)C(C)(C)C#N)NC3=CC4=C(C=C3)N=CN(C4=O)C
# How it was run: as §1
# [14] = compound: CC1=C(C=C(C=C1)NC(=O)C2=CC(=CC=C2)N(C)C)NC(=O)C3=CC=C(C=C3)O
# How it was run: as §1
# [15] = compound: CC1=CC=C(C=C1)SC2=C3C=C(SC3=CN=C2)C(=O)N
# How it was run: as §1
# [16] = compound: CC1=C(C(CC(=O)N1)C2=CC=C(C=C2)C(F)(F)F)C(=O)NC3=C(C=C4C(=C3)C=NN4)F
# How it was run: as §1
# Chain of UniProt Q9P0K8 (Q9P0K8 whole entry, looked up): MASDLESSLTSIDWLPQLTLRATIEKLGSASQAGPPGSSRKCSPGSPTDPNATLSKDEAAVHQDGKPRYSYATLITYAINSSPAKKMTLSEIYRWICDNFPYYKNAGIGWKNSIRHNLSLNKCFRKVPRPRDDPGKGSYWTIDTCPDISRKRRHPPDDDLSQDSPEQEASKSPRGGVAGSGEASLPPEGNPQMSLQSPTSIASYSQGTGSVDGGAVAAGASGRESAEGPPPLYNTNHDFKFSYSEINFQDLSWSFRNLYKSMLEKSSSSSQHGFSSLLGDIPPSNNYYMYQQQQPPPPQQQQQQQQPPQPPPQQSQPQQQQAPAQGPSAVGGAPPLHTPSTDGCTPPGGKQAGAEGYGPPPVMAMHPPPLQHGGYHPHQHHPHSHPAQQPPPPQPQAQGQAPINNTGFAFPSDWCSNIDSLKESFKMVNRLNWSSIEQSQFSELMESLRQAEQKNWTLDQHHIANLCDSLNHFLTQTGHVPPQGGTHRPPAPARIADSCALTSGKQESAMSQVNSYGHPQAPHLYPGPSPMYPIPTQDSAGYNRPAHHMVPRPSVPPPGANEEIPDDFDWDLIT
# Chain of UniProt Q8TF64 (Q8TF64 whole entry, looked up): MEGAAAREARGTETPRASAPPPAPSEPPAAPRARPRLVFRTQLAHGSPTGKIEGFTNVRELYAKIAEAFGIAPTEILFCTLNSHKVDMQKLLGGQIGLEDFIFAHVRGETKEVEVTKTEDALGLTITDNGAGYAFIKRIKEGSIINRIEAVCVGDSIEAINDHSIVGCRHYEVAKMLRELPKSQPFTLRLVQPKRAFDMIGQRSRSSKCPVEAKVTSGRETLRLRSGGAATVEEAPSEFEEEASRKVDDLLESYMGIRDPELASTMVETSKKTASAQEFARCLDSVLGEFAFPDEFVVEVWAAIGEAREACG
# Chain of UniProt Q13409 (Q13409 whole entry, looked up): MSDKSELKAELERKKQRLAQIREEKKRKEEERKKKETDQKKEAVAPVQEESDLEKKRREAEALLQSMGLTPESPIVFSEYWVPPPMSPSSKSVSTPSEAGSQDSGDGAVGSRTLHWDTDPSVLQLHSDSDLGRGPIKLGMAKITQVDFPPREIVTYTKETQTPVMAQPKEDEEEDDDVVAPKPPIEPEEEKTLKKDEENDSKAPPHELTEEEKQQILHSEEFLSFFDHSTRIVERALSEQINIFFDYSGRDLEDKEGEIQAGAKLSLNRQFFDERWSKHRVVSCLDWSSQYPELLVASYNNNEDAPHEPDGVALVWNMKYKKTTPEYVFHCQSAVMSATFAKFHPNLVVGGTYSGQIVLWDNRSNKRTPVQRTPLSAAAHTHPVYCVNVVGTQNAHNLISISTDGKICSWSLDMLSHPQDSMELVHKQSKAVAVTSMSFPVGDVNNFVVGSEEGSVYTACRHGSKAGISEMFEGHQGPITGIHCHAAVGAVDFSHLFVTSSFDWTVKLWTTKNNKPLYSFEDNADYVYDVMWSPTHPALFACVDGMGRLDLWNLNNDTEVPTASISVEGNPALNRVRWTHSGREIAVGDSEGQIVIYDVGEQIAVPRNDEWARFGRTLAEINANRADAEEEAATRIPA
# Chain of UniProt P28676 (P28676 whole entry, looked up): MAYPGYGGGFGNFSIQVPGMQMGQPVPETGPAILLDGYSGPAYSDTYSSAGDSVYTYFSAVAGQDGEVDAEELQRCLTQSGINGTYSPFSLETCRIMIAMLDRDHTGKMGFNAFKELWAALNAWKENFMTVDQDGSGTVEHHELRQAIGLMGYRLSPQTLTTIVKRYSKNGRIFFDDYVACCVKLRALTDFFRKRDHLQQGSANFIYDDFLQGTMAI
# Chain of UniProt Q9H8W3 (Q9H8W3 whole entry, looked up): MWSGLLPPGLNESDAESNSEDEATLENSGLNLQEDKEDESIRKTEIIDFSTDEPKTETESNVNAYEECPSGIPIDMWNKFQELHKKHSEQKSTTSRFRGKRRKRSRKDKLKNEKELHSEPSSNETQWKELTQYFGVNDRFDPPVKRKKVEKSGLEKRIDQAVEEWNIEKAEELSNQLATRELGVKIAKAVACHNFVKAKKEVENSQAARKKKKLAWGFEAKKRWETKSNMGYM
# Chain of UniProt P02774 (P02774 whole entry, looked up): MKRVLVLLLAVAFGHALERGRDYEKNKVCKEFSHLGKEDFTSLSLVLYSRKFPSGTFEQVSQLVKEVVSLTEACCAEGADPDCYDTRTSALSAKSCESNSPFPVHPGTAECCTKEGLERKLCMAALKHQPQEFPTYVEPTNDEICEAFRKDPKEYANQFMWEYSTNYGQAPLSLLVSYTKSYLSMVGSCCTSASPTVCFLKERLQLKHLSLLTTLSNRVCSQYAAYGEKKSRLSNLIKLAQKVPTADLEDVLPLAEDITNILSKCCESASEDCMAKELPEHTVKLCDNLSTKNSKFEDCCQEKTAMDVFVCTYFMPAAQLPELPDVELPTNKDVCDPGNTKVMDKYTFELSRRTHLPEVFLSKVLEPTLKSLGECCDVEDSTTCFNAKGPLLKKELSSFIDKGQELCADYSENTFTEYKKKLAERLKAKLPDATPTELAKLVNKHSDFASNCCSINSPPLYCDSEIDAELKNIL
# Chain of UniProt P58012 (P58012 whole entry, looked up): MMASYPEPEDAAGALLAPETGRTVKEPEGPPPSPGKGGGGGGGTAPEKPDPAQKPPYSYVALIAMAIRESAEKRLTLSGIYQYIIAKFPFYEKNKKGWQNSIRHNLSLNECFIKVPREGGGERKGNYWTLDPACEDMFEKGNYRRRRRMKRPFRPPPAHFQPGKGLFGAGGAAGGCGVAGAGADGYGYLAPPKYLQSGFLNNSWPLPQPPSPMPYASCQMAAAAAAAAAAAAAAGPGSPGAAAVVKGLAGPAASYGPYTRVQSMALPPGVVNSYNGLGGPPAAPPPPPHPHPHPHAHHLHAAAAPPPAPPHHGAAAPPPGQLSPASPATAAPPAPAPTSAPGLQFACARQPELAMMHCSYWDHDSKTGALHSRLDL
# Chain of UniProt Q9NZJ5 (Q9NZJ5 whole entry, looked up): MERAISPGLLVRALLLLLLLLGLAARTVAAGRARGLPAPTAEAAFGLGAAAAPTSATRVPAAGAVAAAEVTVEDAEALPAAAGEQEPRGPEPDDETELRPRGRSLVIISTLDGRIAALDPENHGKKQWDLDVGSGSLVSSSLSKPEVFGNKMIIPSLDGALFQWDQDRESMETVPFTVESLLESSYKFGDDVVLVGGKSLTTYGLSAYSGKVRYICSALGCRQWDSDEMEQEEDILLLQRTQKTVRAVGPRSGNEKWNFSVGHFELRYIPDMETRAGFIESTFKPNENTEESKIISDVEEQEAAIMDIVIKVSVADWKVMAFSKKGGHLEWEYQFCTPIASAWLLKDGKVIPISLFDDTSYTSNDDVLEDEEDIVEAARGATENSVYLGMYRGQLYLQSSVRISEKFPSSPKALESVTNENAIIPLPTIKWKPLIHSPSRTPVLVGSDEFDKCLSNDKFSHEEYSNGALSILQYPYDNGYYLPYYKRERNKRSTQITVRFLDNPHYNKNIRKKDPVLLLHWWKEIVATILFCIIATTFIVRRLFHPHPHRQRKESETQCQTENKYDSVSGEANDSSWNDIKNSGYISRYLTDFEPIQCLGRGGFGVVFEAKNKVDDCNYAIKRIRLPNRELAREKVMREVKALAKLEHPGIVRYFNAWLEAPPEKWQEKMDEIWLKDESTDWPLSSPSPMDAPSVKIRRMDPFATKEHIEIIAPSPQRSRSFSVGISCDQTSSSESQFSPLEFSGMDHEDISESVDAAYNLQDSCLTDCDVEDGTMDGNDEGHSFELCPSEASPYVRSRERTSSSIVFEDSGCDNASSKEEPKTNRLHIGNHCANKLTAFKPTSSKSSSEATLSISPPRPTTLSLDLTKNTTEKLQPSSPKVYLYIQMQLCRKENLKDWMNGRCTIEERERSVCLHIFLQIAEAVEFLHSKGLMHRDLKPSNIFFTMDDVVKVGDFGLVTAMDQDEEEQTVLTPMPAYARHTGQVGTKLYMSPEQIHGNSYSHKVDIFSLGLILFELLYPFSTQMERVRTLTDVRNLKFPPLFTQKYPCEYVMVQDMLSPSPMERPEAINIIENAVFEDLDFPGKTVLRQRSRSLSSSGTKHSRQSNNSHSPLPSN
# Chain of UniProt Q14153 (Q14153 whole entry, looked up): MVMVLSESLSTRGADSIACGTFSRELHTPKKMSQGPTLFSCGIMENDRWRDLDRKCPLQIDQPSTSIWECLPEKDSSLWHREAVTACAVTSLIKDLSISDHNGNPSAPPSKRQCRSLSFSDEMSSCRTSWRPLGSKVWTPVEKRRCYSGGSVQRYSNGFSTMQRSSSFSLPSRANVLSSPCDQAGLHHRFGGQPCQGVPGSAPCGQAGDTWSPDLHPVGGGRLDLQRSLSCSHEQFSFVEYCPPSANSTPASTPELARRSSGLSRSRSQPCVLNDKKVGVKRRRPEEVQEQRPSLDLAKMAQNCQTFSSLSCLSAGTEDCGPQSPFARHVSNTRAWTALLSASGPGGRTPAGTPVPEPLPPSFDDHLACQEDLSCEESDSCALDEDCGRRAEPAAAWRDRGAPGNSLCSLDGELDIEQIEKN
# Chain of UniProt O95718 (O95718 whole entry, looked up): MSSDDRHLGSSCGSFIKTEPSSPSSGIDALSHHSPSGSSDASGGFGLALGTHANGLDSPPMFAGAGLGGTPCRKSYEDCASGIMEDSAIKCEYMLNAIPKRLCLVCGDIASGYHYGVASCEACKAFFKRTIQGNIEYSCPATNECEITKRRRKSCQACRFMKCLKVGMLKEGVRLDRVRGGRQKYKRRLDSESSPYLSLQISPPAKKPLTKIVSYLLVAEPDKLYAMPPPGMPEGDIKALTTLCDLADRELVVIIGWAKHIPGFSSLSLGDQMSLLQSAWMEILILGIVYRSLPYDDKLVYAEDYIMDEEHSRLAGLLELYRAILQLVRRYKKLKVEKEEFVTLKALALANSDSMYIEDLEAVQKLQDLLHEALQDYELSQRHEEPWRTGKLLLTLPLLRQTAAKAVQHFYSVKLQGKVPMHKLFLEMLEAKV
Target,log2 fold change (erlotinib),log2 fold change [1],log2 fold change [2],log2 fold change [3],log2 fold change [4],log2 fold change [5],log2 fold change [6],log2 fold change [7],log2 fold change [8],log2 fold change (IRAK-1-4 Inhibitor I),log2 fold change (ibrutinib),log2 fold change [9],log2 fold change (ralimetinib),log2 fold change [10],log2 fold change [11],log2 fold change [12],log2 fold change [13],log2 fold change [14],log2 fold change [15],log2 fold change [16]
DYNC1I2 isoform 2 (UniProt Q13409),-0.012,-0.032,0.108,-0.088,-0.127,-0.002,0.055,0.005,-0.006,0.01,-0.101,-0.032,-0.04,-0.032,-0.017,0.083,-0.019,-0.047,0.012,
DYRK1A isoform 2 (UniProt Q13627),-0.064,,-0.476,,0.247,0.069,,,,-0.595,-0.063,,0.085,-0.241,0.005,,0.004,-0.081,,
ESRRB isoform 1 (UniProt O95718),0.1,,-0.783 (active),,-0.021,0.016,,,,0.236,-0.047,,0.035,-0.087,-0.187,,,0.053,,
GCA (UniProt P28676),-0.115,,-0.037,,,,,,,,,-0.134,,,0.191,,,,0.123,0.173
GC isoform 3 (UniProt P02774),,0.039,,-0.019,,-0.199,0.012,0.051,0.055,0.15,,,0.051,-0.559 (active),,-0.148,-0.087,-0.101,,
EIF2AK3 (UniProt Q9NZJ5),-0.014,,0.015,,,-0.049,,,,-0.044,,0.003,0.039,-0.191,0.012,0.037,,-0.061,-0.07,-0.052
FAM53B (UniProt Q14153),0.057,-0.087,-0.03,0.015,-0.004,-0.047,-0.024,-0.034,0.006,0.203,0.037,,-0.299,-0.084,0.037,0.161,-0.07,-0.263,,0.098
FOXJ2 (UniProt Q9P0K8),0.102,,0.056,,0.139,0.026,,0.138,-0.036,-0.03,-0.045,,0.02,-0.035,0.091,-0.129,,0.108,,0.041
FOXL2 (UniProt P58012),0.274,,-0.129,,-0.006,-0.085,,-0.024,0.187,0.026,-0.074,-0.065,0.264,-0.095,0.161,-0.023,,0.02,-0.035,
EPN2 (UniProt I3L356),,,,,-0.143,,,,,,0.105,-0.021,,,,,,,0.097,0.102
FAM204A (UniProt Q9H8W3),-0.021,-0.018,-0.014,0.11,,0.018,-0.008,,,0.01,,,-0.12,0.061,-0.117,,0.174,-0.002,,
GIPC3 (UniProt Q8TF64),-0.049,,0.091,,-0.025,0.063,,0.008,0.139,0.101,-0.021,-0.078,-0.019,-0.011,0.022,-0.019,0.185,-0.033,-0.13,0.282
